# Assay outcomes: PubChem BioAssay, several laboratories
# AHR activator: AHR activators, primary screen, cell-based, luminescence, luciferase reporter, human; Aryl hydrocarbon receptor (Homo sapiens), P35869; AHR-responsive luciferase reporter cells; activation, % at 5 µM; 320,000 compounds, 2.5% hits; AID 2796, 2010; in the data active = activation above about 47%;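 also: 0% = vehicle wells and 100% = reference agonist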
# MITF act: activators of MITF-driven TRPM1 promoter reporter, primary screen, cell-based, SK-MEL-5, luciferase, single point; SK-MEL-5 TRPM1-promoter luciferase, 24 h; % of positive control, neutral wells = 0; activation, % at 12.5 µM; 300,000 compounds, 0.75% hits;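 active = mean activation of at least 80% with every replicate also reaching 80%; inconclusive = mean reaches 80% but some replicate falls short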;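 also: 0% = neutral control wells and 100% = parthenolide positive control wells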
# Wnt act: Wnt/beta-catenin pathway activators, primary screen, cell-based, plate reader, single point; AID 743398, 2014; 300,000 compounds, 1.2% hits; Wnt/beta-catenin reporter cell assay, activator; activation, % at 9.35 µM; in the data active = activation above about 30%, passing the limit was not always enough; inconclusive = no clear call, values can overlap the other calls;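 also: 0% = neutral control wells and 100% = positive control wells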
# GAA850 FXN act: FXN promoter activators, primary screen, cell-based, luciferase luminescence, HEK293 lucGAA850. HEK293 lucGAA850 FXN promoter luciferase reporter, 24 h; percent of 10 µM SAHA response. AID 540364, 2011. activation, % at 6 µM. 360,000 compounds, 0.56% hits;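 active = activation above the average of all compounds screened plus 3 SD, cutoff fixed separately per campaign, cut at about 7.5% in these data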;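 also: 0% = DMSO wells and 100% = 10 µM SAHA wells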
# esBAF inh: Bmi1 luciferase reporter increase in mESCs, primary screen, esBAF inhibitor project, mouse ES cells, Bmi1 luciferase knock-in, single point; 24 h; 100% = twice the neutral-well signal; reporter increase, % at 12.5 µM; 350,000 compounds, 2% hits; AID 602393, 2012; in the data active = activation above about 40%; inconclusive = no clear call, values can overlap the other calls;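 also: 0% = median of the plate's neutral control wells and 100% = double that signal; a rise in the Bmi1 reporter signal indicates esBAF inhibition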
# The depositor's hits bear a star; ? = inconclusive; · = no result given. Hits are enriched below; roughly 4.2% of the tested compounds scored in any of these assays.
SMILES,AHR activator,MITF act,Wnt act,GAA850 FXN act,esBAF inh
Cc1ccc(Nc2c(-c3ccc(N4CCOCC4)cc3)nc3cnccn23)cc1,26,38,-5,7,·
CCN1CCN(C(=O)c2cc3c(-c4ccc(Cl)cc4)nn(C)c3s2)CC1,64*,-12,-4,2,-11
COc1ccc(NC(=O)Nc2nccs2)cc1,1,33,·,3,32
C[C@H]1CN([C@@H](C)CO)C(=O)c2cc(NC(=O)C3CC3)ccc2O[C@H]1CN(C)Cc1ccc(C(F)(F)F)cc1,·,·,·,·,1
COc1ccc(-c2nc(-c3ccncc3)no2)c(OC)c1,22,10,11,0,-44
Cc1ccc(-c2csc(NC(=O)N3CCOCC3)n2)cc1,16,11,24,2,83*
Cc1cc(NC(=O)CSc2nc3c(cc2C#N)CCC3)no1,-4,67,34*,5,26
C=CCN1C2CCCC1CC(NC(=S)Nc1ccc(Cl)cc1)C2 (configuration not stated),3,15,39*,-2,·
Cc1cc(C(=O)N2CCC(CO)(Cc3cccc(C(F)(F)F)c3)CC2)n[nH]1,3,0,-1,1,-2
CCCN(C)C[C@H]1OCCCC[C@H](C)Oc2ccc(N(C)C)cc2C(=O)N([C@H](C)CO)C[C@H]1C,·,·,·,·,1
Nc1ncnc(N)c1N=Nc1ccccc1,·,-15,1,6,-20
C[C@H](CO)N1C[C@H](C)[C@H](CN(C)C)Oc2ccc(NS(=O)(=O)c3ccc(F)cc3)cc2C1=O,·,·,·,·,0
Cc1cccc(OCC(=O)N/N=C/c2cn[nH]c2-c2ccc(Cl)c(Cl)c2)c1,47*,0,·,0,·
Cc1cc(/C=C2\C(=N)N3N=CSC3=NC2=O)c(C)n1Cc1ccccc1,9,22,36*,4,38
CCc1ccc(CNc2ccc3c(c2)ncn3C(C)(C)C)cc1,10,35,29,2,51*
CCc1ccc(C(=O)Nc2ccc(C)c(NS(C)(=O)=O)c2)cc1,65*,·,1,-1,·
COc1cccc(C(=O)Nc2ccc3c(c2)C(=O)N(C)C[C@H](OC)[C@@H](C)CN(CC2CC2)[C@H](C)CO3)c1,·,·,·,·,0
COc1ccccc1NC(=O)Nc1nc2ccc(S(N)(=O)=O)cc2s1,8,87*,21,1,48*
CCC(=O)Nc1ccc(C(=O)OCc2ccccc2Cl)cc1,3,121*,·,5,?
O=C(NNC(=O)c1c(F)cccc1F)c1sccc1-n1cccc1,2,4,0,0,·
CCC(=O)Nc1cc(C(=O)OCC(=O)c2ccccc2)ccc1C,10,77,35*,5,·
CO[C@@H]1CN(C)C(=O)c2ccc(NS(C)(=O)=O)cc2OC[C@H](C)N(C(=O)C2CCCCC2)C[C@@H]1C,·,·,·,·,-5
CC(=O)c1c(C)[nH]c(C(=O)CSc2nnc(-c3cccs3)n2Cc2ccccc2)c1C,7,-16,·,-3,·
Cc1noc(C)c1S(=O)(=O)N(C)C[C@@H]1OCCCC[C@H](C)Oc2ccc(NC(=O)C3CCCCC3)cc2C(=O)N([C@H](C)CO)C[C@H]1C,·,·,·,·,3
COc1ccc(Oc2nnc(C)c3ccccc23)cc1,14,89*,42*,4,50*
SMILES,AHR activator,MITF act,Wnt act,GAA850 FXN act,esBAF inh
Cc1csc(NC(=O)c2cc3c(s2)-c2ccccc2OC3)n1,68*,7,?,2,86*
O=C(NNC(=O)c1csc(-c2cnccc2C(F)(F)F)n1)c1ccc(C(F)(F)F)cc1,15,·,1,1,-6
COC(=O)N/N=C/c1cn(Cc2ccc(Cl)cc2Cl)c2ccccc12,71*,-13,-1,-1,·
O=C(c1ccccc1)c1ccc(N2CCOCC2)cc1,·,72,23,3,·
COc1ccc(NC(=O)N(C)C[C@@H]2Oc3c(NC(=O)C4CCOCC4)cccc3C(=O)N([C@H](C)CO)C[C@H]2C)cc1,·,·,·,·,0
O=C(CN1CCOCC1)Nc1ccc(-c2nc3ccccc3[nH]2)cc1,9,84*,·,3,·
Cc1ccc2[nH]c3c(c2c1)CCCC3=O,6,-48,·,3,10
CCCN1C[C@H](C)[C@H](OC)CN(C)C(=O)c2ccc(NC(=O)C3CCOCC3)cc2OC[C@H]1C,·,·,·,·,1
COCc1c(C#N)c(NCCc2ccccc2)nc(C)c1[N+](=O)[O-],78*,-6,2,4,·
O=C(NCc1cccnc1)c1cnn2ccccc12,14,2,-2,-2,6
CCn1cc(Br)c(C(=O)Nc2ccc(Cl)c(Cl)c2)n1,77*,58,·,2,65*
CCOC(=O)C(c1nc2ccccc2[nH]1)n1c(-c2ccccn2)nc2ccccc21 (configuration not stated),·,·,1,·,49*
CN(C)c1ccc(/C=C/c2ccc3ccccc3n2)cc1,8,-67,·,-12,-49
CCOc1ccc(OCC)c(NC(=O)C2CCCN2S(=O)(=O)c2cccc3cccnc23)c1 (configuration not stated),47*,-18,2,-4,7
Cc1ccc(NC(=O)c2nnn(-c3cc(C)cc(C)c3)c2N)cc1,-5,·,31*,5,49*
CS(=O)(=O)c1ccc2nc(NC(=O)Nc3ccccc3F)sc2c1,34,34,5,8,-5
CCOC(=O)c1ccc(N2Cc3ccccc3C2=NC(=O)c2ccncc2)cc1,·,102*,46*,3,·
CC(C)NC(=O)N(C)C[C@@H]1Oc2cc(C#C[C@@H](C)O)ccc2S(=O)(=O)N([C@H](C)CO)C[C@@H]1C,·,·,·,·,-1
Cc1ccc2c(COC(=O)c3ccc(C)c(C)c3)cc(=O)oc2c1,0,48,-2,2,46*
COC(=O)c1[nH]c2ccc(C)cc2c1NC(=O)CN1CCc2cc(OC)c(OC)cc2C1,4,-15,-2,-1,1
O=C1c2ccccc2C(=O)C1c1ccc2ccccc2n1,60*,·,·,0,-67
O=C(N[C@H]1CC[C@H](CCNC(=O)C2CCCCC2)O[C@H]1CO)c1ccncc1,·,·,·,·,-6
C[C@@H]1CN([C@@H](C)CO)C(=O)Cc2cc(NS(=O)(=O)c3ccc(F)cc3)ccc2O[C@@H]1CN(C)S(C)(=O)=O,·,·,·,·,5
O=C(c1ccc(-c2ccccc2Cl)o1)N1CCCC(C(F)(F)F)C1 (configuration not stated),0,?,-3,3,51*
COc1cccc(-c2cc(C(=O)N3CCOCC3)no2)c1,4,57,28,3,8
SMILES,AHR activator,MITF act,Wnt act,GAA850 FXN act,esBAF inh
c1ccc2[nH]c(SCC3CCCCO3)nc2c1 (configuration not stated),6,87*,40*,2,·
COc1ccc(CCN2CC(C(=O)NCCc3ccccc3C(F)(F)F)CCC2=O)cc1 (configuration not stated),3,46,9,2,49*
Cc1ccc(C(c2sc3ncnn3c2O)N2CCCCC2)cc1 (configuration not stated),6,·,4,2,35
CCC(=O)N1C[C@H](C)[C@H](OC)CN(C)C(=O)c2cc(NC(=O)Nc3ccc(Cl)cc3)ccc2OC[C@@H]1C,·,·,·,·,11
O=C(Nc1ccc(C(=O)N2CCCCC2)cc1)Nc1cccc(Cl)c1,6,106*,17,6,86*
CN=Cc1sc2ccccc2c1O,10,-11,-1,2,6
